Sampled rows, rich in hits. Any-hit rate of the full collection: about 19%.
IL-1B inflam inh – inhibitors of inflammasome signaling (IL-1 beta secretion); THP-1 LPS/ATP IL-1B secretion, AlphaLISA, 16 h; active compounds read low; activity change, % at 57.5 µM; actives 4.7% (n = 360,000); AID 743279; in the data active = activity change below about -50%; inconclusive = mostly about -30% to -49%
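Secreted IL-1B measured by AlphaLISA bead assay after 16 h compound exposure of THP-1 cells; compounds (final up to 57.5 uM) added 1 h before LPS (250 ng/mL) and ATP (1.25 mM) stimulation; lower signal means less secretion.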
HT1080NT lethal – kills 2HG-producing HT-1080-NT fibrosarcoma cells; Potency, µM (titrated, usually from 46.1 µM), inactives show at the highest dose activity, negative = less viability, actives largely listed as cytotoxic; HT-1080-NT fibrosarcoma viability, CellTiter-Glo ATP luminescence, 48 h; actives 1.6% (n = 360,000);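 note: NT is the 2HG producing partner of a matched IDH1 knockdown line; potency is the fitted concentration of half-maximal effect; 0% = DMSO-treated cells and -100% = media-only wells without cells; nearly all actives have a fitted effect of over 55% in size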
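Viability by CellTiter-Glo luminescence after 48 h compound exposure at 37C of HT-1080-NT cells (750/well, RPMI, 5% FBS). % activity scaled between DMSO wells and medium-only wells, then curve-fitted and categorized by curve class.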
ELG1 DNA repair – ELG1-dependent DNA repair inhibition; HEK293T ELG1-luciferase reporter, luminescence, 16 h; DNA damage induced by 5-fluorouridine; Potency, µM (titrated, usually from 46.1 µM), inactives show at the highest dose activity change, negative = inhibition, hits mostly inhibitors; actives 2.3% (n = 330,000); AID 504467; note: potency is the fitted concentration of half-maximal effect; nearly all actives have a fitted effect of over 55% in size
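Step one: seed 2,000 cells per well. Step two: pin-transfer compound or DMSO alongside 5-fluorouridine. Step three: incubate 16 hr, 37 °C, 5% CO2. Step four: add ONE-Glo, wait 30 min, read luminescence.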
HT1080 IDH1KD tx – kills HT-1080 cells with IDH1 knockdown; HT-1080 IDH1 knockdown viability, ATP luminescence, 48 h; Potency, µM (top dose mostly 46.1 µM), for the others: at the top dose activity, negative = toxicity, hits mostly cytotoxic; actives 2% (n = 360,000); AID 686971;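 note: potency is the fitted concentration of half-maximal effect; 0% = DMSO wells and -100% = cell-free medium wells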
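CellTiter-Glo luminescence after 48 h compound exposure at 37 degrees C of IDH1-knockdown HT-1080 cells in 5% FBS RPMI. %Activity scaled between DMSO wells and cell-free media wells, with curves fitted and assigned curve classes.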
TDP1 cell noCPT – qHTS for Inhibitors of human tyrosyl-DNA phosphodiesterase 1 (TDP1): qHTS in cells in absence of CPT; actives 15% (n = 420,000); DT40 Tdp1-/- hTDP1 cells, no CPT, ATP luminescence, 48 h; Potency, µM (titrated, usually from 46.2 µM), inactives show at the highest dose activity change, negative = growth inhibition, usual class: inhibitors; note: potency is the fitted concentration of half-maximal effect; nearly all actives have a fitted effect of over 55% in size
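No-CPT arm: Tdp1-/-;hTDP1 DT40 cells (400/well) plus compounds, incubated ≥48 hr at 37 °C. Readout CellTiter-Glo luminescence.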
DT40 TDP1 CPT – DT40-hTDP1 cell growth loss with CPT. chicken DT40 Tdp1-/-;hTDP1 cells + 20 nM CPT, ATP luminescence, 48 h. actives 12% (n = 420,000). Potency, µM (doses to about 46.2 µM), for the others: at the highest dose activity change, negative = growth inhibition, actives largely listed as inhibitors; note: potency is the fitted concentration of half-maximal effect; nearly all actives have a fitted effect of over 55% in size
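Cell growth measured by CellTiter-Glo luminescence after a minimum 48 h, 37 C compound exposure with 20 nM CPT in Tdp1-knockout DT40 cells stably expressing hTDP1, seeded 400/well; qHTS titration format.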
* marks the source's active call; other numbers are inactive results; ? = inconclusive; / = no result given. Unless noted, calls come from the whole dose curve; as a rule, active = well fitted curve in the direction sought with a large enough effect; inconclusive = small, poorly fitted or top-dose-only effect, or another doubt; inactive = no such curve, though single readings can be large; an effect the other way counts as inactive or inconclusive. Unless noted, % is set by controls: 0 for no effect and ±100 for the full control effect.

SMILES	IL-1B inflam inh	HT1080NT lethal	ELG1 DNA repair	HT1080 IDH1KD tx	TDP1 cell noCPT	DT40 TDP1 CPT
Cc1ccc(C(=O)N/N=C/c2ccoc2)cc1C	?	-9%	?	-1%	18%	6%
COc1ccc(-c2cnnn2-c2ccc(NC(=O)/C=C/c3ccc(OC)c(OC)c3)cc2)cc1	-9	4%	5.8µM*	0%	?	?
CNC(C)C#Cc1ccc2c(=O)c3cc(C)c(C)cc3oc2c1 (centres undefined)	?	-12%	/	1%	29µM*	?
COc1ccccc1/C=C/c1nc(S(=O)(=O)c2ccccc2)c(N(C)C)o1	-62*	10%	-7%	5%	?	?
O=C(COC(=O)Cc1c(F)cccc1Cl)NNC(=O)c1ccccc1	2	0%	?	5%	-12%	-6%
N#Cc1ccccc1-c1ccc2ncnc(NCCN3CCOCC3)c2c1	/	/	/	/	1%	?
O=C(N/N=C/c1cc([N+](=O)[O-])ccc1O)c1c[nH]c2ccccc12	209	?	8.2µM*	15µM*	?	?
COc1ccc(COCC(O)CN2CCc3ccccc3C2)cc1OC (centres undefined)	20	-2%	-11%	-5%	-5%	7%
CCCN(CCC)C(=O)c1ccc2nc(-c3ccc(OC)c(OC)c3)c(-c3ccc(OC)c(OC)c3)nc2c1	-12	-16%	12µM*	-7%	?	?
CCOCC(=O)Nc1c(C(=O)N2CCN(c3ncccn3)CC2)oc2ccccc12	-12	0%	-10%	-2%	12µM*	?
O=C(Nc1ccc(S(=O)(=O)N2CCOCC2)cc1)c1ccc(S(=O)(=O)N2CCOCC2)cc1	22	17%	0%	3%	-4%	-5%
COc1cccc(CNC(=O)CN2c3cccc4cccc(c34)S2(=O)=O)c1	8	-5%	1%	-10%	1%	-6%
Nc1ncnc2c1ncn2[C@H]1C[C@H](O)[C@@H](CO)O1	5	1%	0%	2%	?	6.5µM*
CCC(CC)C(=O)Nc1nnc(CCc2ccccc2)s1	14	9%	9%	1%	-19%	2%
O=C(NCC1CCCN(C(=O)c2cscn2)C1)c1ccccc1Cl (centres undefined)	7	20%	?	21%	-26%	-11%
CCc1c(-c2n[nH]c(=S)n2Cc2ccccc2)csc1C	9	-22%	10%	-18%	4.6µM*	5.8µM*
CN(C)c1ccnc(-c2ccccc2C(F)(F)F)n1	/	/	/	/	?	-25%
O=S(=O)(c1ccc(Cl)cc1)N1CCN(C(=S)NCC2CCCO2)CC1 (centres undefined)	-4	-6%	-12%	-18%	-27%	?
CCC/C(=C1/c2ccccc2C(=O)N1c1ccccc1)c1ccc2[nH]ccc2c1	49	?	-20%	?	16µM*	16µM*

Screens (PubChem)
